This is part of a sample that, as a whole, favours compounds with a hit. Of some 83,000 tested, about 20% had one in any assay.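 Method: cells in 96-well plates; compound added at one concentration; 48 h incubation; percent growth measured; values under 10 scored active.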 Unmarked numbers belong to inactive results. The source made the active and inactive calls.
How the values were obtained:
Experiment in all cases: NCI-60 one-dose screen, 48 h (100 = growth as untreated, 0 = no growth, -100 = all killed)
Details in all cases: 10 µM unless noted
[1] = system: SK-MEL-2 melanoma
[2] = system: EKVX NSCLC
[3] = system: SN12C renal
[4] = system: UO-31 renal
[5] = system: TK-10 renal
[6] = system: ACHN renal
[7] = system: CAKI-1 renal
[8] = system: A498 renal
[9] = system: CCRF-CEM leukemia
[10] = system: MOLT-4 leukemia
[11] = system: SR leukemia
[12] = system: RPMI-8226 leukemia
[13] = system: OVCAR-8 ovarian
[14] = system: OVCAR-5 ovarian
[15] = system: OVCAR-4 ovarian
[16] = system: SK-OV-3 ovarian
[17] = system: IGROV1 ovarian
[18] = system: OVCAR-3 ovarian
[19] = system: HS 578T breast
[20] = system: NCI/ADR-RES ovarian

SMILES	growth [1]	growth [2]	growth [3]	growth [4]	growth [5]	growth [6]	growth [7]	growth [8]	growth [9]	growth [10]	growth [11]	growth [12]	growth [13]	growth [14]	growth [15]	growth [16]	growth [17]	growth [18]	growth [19]	growth [20]
CC1(C)CC[C@]2(C(=O)N3CCOCC3)CC[C@]3(C)C(=CC[C@@H]4[C@@]5(C)C/C(=C/c6ccncc6)C(=O)C(C)(C)[C@@H]5CC[C@]43C)[C@@H]2C1	-6.74% (active)	14.5%	18%	11%	35.9%	15.6%	16.7%	-20.3% (active)	-6.27% (active)	-16.9% (active)	-31.3% (active)	-33.5% (active)	34%	30.3%	14.2%	28.9%	33.1%	16.1%	27.5%	26.2%
COc1cc2nc(Nc3cccc(F)c3)nc(Nc3cc(C)[nH]n3)c2cc1OC	-68.2% [20 µM] (active)	-67.4% [20 µM] (active)	-94.3% [20 µM] (active)	-98.7% [20 µM] (active)	-71% [20 µM] (active)	-97.1% [20 µM] (active)	-97.7% [20 µM] (active)	-83% [20 µM] (active)	-19.7% [20 µM] (active)	-40.8% [20 µM] (active)	-9.83% [20 µM] (active)	-41.7% [20 µM] (active)	-42.5% [20 µM] (active)	-100% [20 µM] (active)	-88.2% [20 µM] (active)	-90% [20 µM] (active)	-96.1% [20 µM] (active)	-80.2% [20 µM] (active)		-57.8% [20 µM] (active)
FC(F)(F)c1[nH]ncc1-c1nc2c(N3CCCCC3)cc3[nH]ncc3c2c2c1CCCC2	-34% (active)	13.2%	2.49% (active)	-19.6% (active)	1.88% (active)	4.67% (active)	5.43% (active)	-71.6% (active)	4.61% (active)	-0.165% (active)	-4.82% (active)	-6.13% (active)	7.14% (active)	6.62% (active)	24.3%	-25% (active)	-8.41% (active)	-2.67% (active)	-11.8% (active)	44.8%
CCCCCCCC/C=C\CCCCCCCCOc1ccc(CC(=O)NCC[N+](C)(C)C)cc1	101%	87.8%	50%	92.8%	24.6%	60.8%	44.6%	68.9%	54.6%	75.1%	62.4%	40.9%	54.8%	27.5%	72.2%	93.6%	6.27% (active)	83.3%	76.7%	94.4%
CCN(CC)CCCNCc1cc(-c2ccccc2)nc2cc(Cl)ccc12	-61.9% (active)	80.9%	38.2%	11%	42.8%	66.2%	50.5%	22.3%	10.4%	13.6%	13.6%	3.47% (active)	28.8%	87.5%	67.8%	75.6%	28.9%	61.7%	24.2%	23.2%
COc1cc2cc(NCc3ccc(OC(F)F)cc3)nc(C)c2cc1OC	79.8%	75.6%	62.6%	38.6%	54.1%	69.5%	51.5%	30.5%	68.9%	63.3%	53.1%	42.5%	71.3%	56.1%	74.2%	57.6%	48.2%	77%		56.3%
COc1cccc(NC(=O)c2cccc(C3CCc4c(cc(OC)c(OC)c4OC)O3)c2)c1 (configuration not stated)	65.5%	69.1%	55.2%	34.5%	74.5%	66.8%	80.3%	30.2%	22.1%	7.7% (active)	35.7%	28.4%	54.5%	81.8%	56.7%	71.7%	65.6%	81.1%		55.9%

— PubChem BioAssay (NCI)
